Screening results deposited in PubChem BioAssay by Broad Institute.
NOMO-1 viab = NOMO-1 AML cell viability reduction, primary screen, STK33 inhibitor project, CellTiter-Glo luminescence; AID 2330, 2010; NOMO-1 AML viability, 72 h; hit rate 7.5% among 37,000; inhibition, % (no concentration beside the values); in the data active = inhibition above about 80%; inconclusive = no clear call, values can overlap the other calls
MITF inh = inhibitors of MITF, primary screen, MITF inhibitor project, cell-based, luminescence; hit rate 0.28% among 37,000; TRPM1 promoter luciferase, 24 h; AID 2240, 2010; inhibition, % (test concentration not listed); in the data active = inhibition above about 85%; inconclusive = no clear call, values can overlap the other calls; inactive = below about 68%;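 note: human melanocyte line stably carrying TRPM1 promoter luciferase reporter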
YB-1 expr inh = inhibitors of YB-1 gene expression, primary screen, cell-based, fluorescence | hit rate 0.37% among 30,000 | AID 434959, 2010 | delta delta Cp (YB-1 minus CDIP) (concentration not given with the values) | U2OS, qRT-PCR YB-1 vs CDIP delta delta Cp, 16 h; active compounds read high; zero = DMSO, each unit about twofold;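 active = delta delta Cp rounded down to an integer at or above 3, about 3 SD of DMSO wells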;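 note: higher means less YB-1 transcript or more CDIP transcript relative to DMSO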
Shh pathway inh = Hedgehog pathway signaling inhibitors, primary screen, luminescence, Shh-LIGHT2 cells, Gli-luciferase | AID 2313, 2010 | Shh-LIGHT2 Gli-luciferase reporter, 30 h | hit rate 2.1% among 22,000 | inhibition, % (no concentration beside the values);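 active = mean inhibition across valid replicates above about 65%, limit read from the data; inconclusive = mean under the limit, yet half or more replicates past it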;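 note: pathway switched on by Shh-conditioned medium diluted 1 in 25 in low serum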
PD-1 reversal = activators reversing PD-1 mediated T-cell inhibition, primary screen, luminescence, primary human CD4 T cells, PD-L1 beads. CellTiter-Glo 96 h. activation, % (concentration not given with the values). 29,000 tested, under 10 active; call rule not given here
Of the large screens only hits and unclear results are named; the others gave an inactive call. Sampled rows, rich in hits. Any-hit rate of the full collection: about 7.4%.

COc1ccc(S(=O)(=O)Nc2ccc3c(c2)CC(=O)N([C@H](C)CO)C[C@@H](C)[C@@H](CN(C)Cc2ccc(C(=O)Nc4ccccc4N)cc2)O3)cc1	NOMO-1 viab 92 (no result: Shh pathway inh)
COc1ccc(-n2c(SCC(=O)Nc3ccc(C)cc3)nc3sc4c(c3c2=O)CCCC4)cc1	none (no result: YB-1 expr inh, Shh pathway inh)
C[C@@H]1CN([C@@H](C)CO)C(=O)Cc2cc(NC(=O)Nc3ccc4c(c3)OCO4)ccc2O[C@@H]1CN(C)S(=O)(=O)c1ccc(F)cc1	none
COc1ccc(S(=O)(=O)Nc2ccc3c(c2)C(=O)N([C@H](C)CO)C[C@@H](C)[C@@H](CN(C)Cc2ccc(C(F)(F)F)cc2)O3)cc1	NOMO-1 viab 108 (no result: Shh pathway inh)
C[C@@H]1O[C@@H](O[C@H]2[C@H](O[C@H]3CC[C@@]4(C)C(CC[C@]5(C)C4C=C[C@]46OC[C@@]7(CCC(C)(C)C[C@H]74)[C@@H](O)C[C@]65C)[C@]3(C)CO)O[C@H](CO)[C@@H](O)[C@@H]2O[C@@H]2O[C@H](CO)[C@@H](O[C@@H]3O[C@@H](C)[C@H](O)[C@@H](O)[C@H]3O)[C@H](O)[C@H]2O)[C@H](O)[C@H](O)[C@H]1O (some centres undefined)	YB-1 expr inh 3.4, Shh pathway inh 104 (no result: NOMO-1 viab, MITF inh, PD-1 reversal)
O[C@@H]1[C@@H](O)C=C2CCN3Cc4cc5c(cc4[C@H]1C23)OCO5 (some centres undefined)	NOMO-1 viab 114, Shh pathway inh 96 (no result: PD-1 reversal)
COc1cc([C@@H]2c3cc4c(cc3[C@H](O)[C@H]3COC(=O)[C@@H]23)OCO4)cc(OC)c1OC	NOMO-1 viab 108, Shh pathway inh 75 (no result: PD-1 reversal)
COc1ccc(NC(=O)CC(C(=O)O)N2CCOCC2)cc1 (centres undefined)	none (no result: YB-1 expr inh, Shh pathway inh)
COc1cc(O)c(CC=C(C)C)cc1C(=O)/C=C/c1ccc(O)c(CC=C(C)C)c1	NOMO-1 viab 86
COc1ccc(NC(=O)Nc2ccc3c(c2)C(=O)N([C@H](C)CO)C[C@H](C)[C@H](CN(C)Cc2ccc4c(c2)OCO4)OCCCC[C@@H](C)O3)cc1	Shh pathway inh 72
CC(C)COC(=O)N(C)C[C@@H]1OCc2cn(nn2)CCCC(=O)N([C@@H](C)CO)C[C@@H]1C	none (no result: NOMO-1 viab, MITF inh, Shh pathway inh, PD-1 reversal)
Cc1ccc(Nc2ccc3noc4c3c2C(=O)c2ccccc2-4)cc1	NOMO-1 viab 127 (no result: Shh pathway inh)
C[C@H]1CN([C@@H](C)CO)C(=O)Cc2cc(N(C)C)ccc2O[C@H]1CN(C)Cc1ccc(C(F)(F)F)cc1	none (no result: PD-1 reversal)
COc1ccc(NC(=O)N(C)C[C@H]2Oc3c(NS(=O)(=O)c4cn(C)cn4)cccc3C(=O)N([C@@H](C)CO)C[C@@H]2C)cc1	none
COc1ccc(NC(=O)Nc2cccc3c2O[C@@H](CN(C)S(=O)(=O)c2ccc(OC)cc2)[C@H](C)CN([C@H](C)CO)C3=O)cc1	none
C[C@@H]1CN([C@H](C)CO)C(=O)Cc2cc(NC(=O)Nc3ccc4c(c3)OCO4)ccc2O[C@H]1CN(C)C	YB-1 expr inh 11
CC(C)(C)c1ccc(OCC(N)=NC(=O)c2ccc(OC(F)(F)F)cc2)cc1	NOMO-1 viab 136 (no result: Shh pathway inh)
C[C@@H]1CN([C@@H](C)CO)C(=O)c2cc(NC(=O)Nc3ccccc3)ccc2O[C@H]1CN(C)Cc1ccc(Oc2ccccc2)cc1	NOMO-1 viab 112 (no result: Shh pathway inh)
O[C@H]1[C@H]2c3cc4c(cc3CN3CCC(=C[C@@H]1O)[C@H]23)OCO4	NOMO-1 viab 142, Shh pathway inh 83
C[C@H](CO)N1C[C@H](C)[C@@H](CN(C)S(=O)(=O)c2ccc(Cl)cc2)Oc2ccc(NC(=O)Cn3cnnn3)cc2C1=O	none (no result: Shh pathway inh)
C[C@@H]1CN([C@H](C)CO)C(=O)CCCn2cc(nn2)CO[C@@H]1CN(C)S(C)(=O)=O	none (no result: NOMO-1 viab, MITF inh, Shh pathway inh, PD-1 reversal)
Cc1noc(C)c1NC(=O)N(C)C[C@@H]1Oc2ccc(NC(=O)Cc3ccccc3)cc2C(=O)N([C@H](C)CO)C[C@@H]1C	none
COc1ccc(C(=O)Nc2ccc(C)c(C)c2)cc1	none
C[C@H]1CN([C@@H](C)CO)C(=O)c2cccc(NC(=O)NC3CCCCC3)c2O[C@H]1CN(C)Cc1ccc(Cl)c(Cl)c1	none
COc1ccc(S(=O)(=O)N(C)C[C@@H]2Oc3ccc(NC(=O)Nc4ccc(C(F)(F)F)cc4)cc3C(=O)N([C@H](C)CO)C[C@@H]2C)cc1	NOMO-1 viab 105 (no result: Shh pathway inh)
CC(C)NC(=O)Nc1ccc2c(c1)C(=O)N([C@H](C)CO)C[C@H](C)[C@H](CN(C)Cc1ccc(Cl)c(Cl)c1)OCCCC[C@@H](C)O2	NOMO-1 viab 101
N#Cc1c(NC(=O)CSc2ncn[nH]2)sc2c1CCCCC2	MITF inh 104 (no result: YB-1 expr inh, Shh pathway inh)
C[C@@H]1CN([C@H](C)CO)C(=O)c2cc(NC(=O)Nc3cccc4ccccc34)ccc2O[C@H]1CN(C)Cc1ccc(Oc2ccccc2)cc1	NOMO-1 viab 109 (no result: Shh pathway inh)
C[C@@H]1CN([C@H](C)CO)C(=O)Cc2cc(NC(=O)Nc3ccc4c(c3)OCO4)ccc2O[C@@H]1CN(C)Cc1ccc(C(F)(F)F)cc1	NOMO-1 viab 81
C[C@H](CO)N1C[C@H](C)[C@@H](CN(C)C(=O)Nc2ccc(F)cc2)Oc2c(NS(=O)(=O)c3ccc(Cl)cc3)cccc2C1=O	none
